Test results as given in PubChem BioAssay (Tox21).
Records with an inconclusive call do not appear. Entries that show only a call come without a potency. The source made the active and inactive calls. The call rests on the fitted dose curve.

experiment: qHTS assay for small molecule agonists of the p53 signaling pathway - cell viability (AID 651633); settings: p53RE-bla HCT-116 viability, ATP luminescence, 16 h; series mostly up to 83.3 µM;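 further: p53RE-bla HCT reporter cells with a stable beta-lactamase p53 reporter; nearly all actives have a fitted effect of over 30% in size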
Procedure, shortened: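 p53RE-bla cells were treated with compound for 16 hours at 37 C. Cytotoxicity was then measured as CellTiter-Glo luminescence after 30 min at room temperature.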

SMILES | Potency
CC(C)(C)c1cccc(O)c1 | inactive
CCOc1ccccc1N | inactive
CCCCCCC | inactive
CCN1CC(CCN2CCOCC2)C(c2ccccc2)(c2ccccc2)C1=O (stereo not drawn) | inactive
COC(=O)C(C)O (stereo not drawn) | inactive
O=C1CCCc2ccccc21 | inactive
NC(=O)Cc1cccc(C(=O)c2ccccc2)c1N | inactive
C=CC1CO1 (stereo not drawn) | inactive
CCN[C@H]1CN(CCCOC)S(=O)(=O)c2sc(S(N)(=O)=O)cc21 | inactive
CCCNC(C)C(=O)Nc1c(C)csc1C(=O)OC (stereo not drawn) | inactive
CC(=O)N[C@@H](CC(C)C)C(=O)O | inactive
O=C(O[C@@H](C(=O)O)[C@@H](OC(=O)c1ccccc1)C(=O)O)c1ccccc1 | inactive
C=CC(C)(O)CC/C=C(\C)CCC=C(C)C (stereo not drawn) | inactive
CC(C)C(=O)OCC(C)(C)C(O)C(C)C (stereo not drawn) | inactive
Cc1ccccc1C(=O)Nc1ccc(C(=O)N2CCCC(O)c3cc(Cl)ccc32)c(C)c1 (stereo not drawn) | inactive
CC(C)C(=O)OC/C=C/c1ccccc1 | inactive
CCOC(=O)[C@H](CCc1ccccc1)N[C@@H](C)C(=O)N1Cc2cc(OC)c(OC)cc2C[C@H]1C(=O)O | inactive
CCOC(=O)C(Br)c1ccccc1 (stereo not drawn) | inactive

SMILES | Potency
C=C(C)C(=O)OCCOP(=O)(O)O | inactive
NC/C=C/C(=O)O | inactive
CC(C)c1ccccc1 | inactive
CCCCCCCCCC/C=C/C#N | inactive
COc1ccccc1N1CCN(CCCNc2cc(=O)n(C)c(=O)n2C)CC1 | inactive
O=C1N(c2ccccc2)c2ccccc2C1(Cc1ccncc1)Cc1ccncc1 | inactive
OCc1c2ccccc2cc2ccccc12 | inactive
CC(C)(CO)[C@@H](O)C(=O)NCCC(=O)O | inactive
NCCC(O)(P(=O)(O)O)P(=O)(O)O | inactive
CN(C)Cc1ccccc1 | inactive
CC/C=C\CCOC(=O)CCCCC | inactive
COC(=O)c1ccc(OC)cc1 | inactive
Cc1cc(S(=O)(=O)O)c(N)cc1Cl | inactive
O=C(O)c1ccccc1Nc1cc(Cl)ccc1C(=O)O | inactive
CCCCNC(=S)NCCCC | inactive
O=C(O)c1cccc(Cl)c1Cl | inactive
C=CCc1cc(OC)c(O)c(C(=O)NCCO)c1 | inactive
CC(C)(C)c1ccc(OC(=O)c2ccccc2O)cc1 | inactive

experiment: qHTS assay for small molecules that induce genotoxicity in human embryonic kidney cells expressing luciferase-tagged ATAD5 - cell viability (AID 651634); settings: HEK293T ATAD5-luc cells viability, CellTiter-Fluor, 15.5 h; series mostly up to 83.3 µM; further: nearly all actives have a fitted effect of over 25% in size
Procedure, shortened: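 HEK293T cells expressing luciferase-tagged ATAD5 were exposed to compound or DMSO for 15.5 hr at 37C, 5% CO2. Viability was then read as live-cell protease activity by CellTiter-Fluor fluorescence after 30 min at 37C.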

SMILES | Potency
CC(C)(C)c1cccc(O)c1 | inactive
CCOc1ccccc1N | inactive
CCCCCCC | inactive
CCN1CC(CCN2CCOCC2)C(c2ccccc2)(c2ccccc2)C1=O (stereo not drawn) | inactive
COC(=O)C(C)O (stereo not drawn) | inactive
O=C1CCCc2ccccc21 | inactive
NC(=O)Cc1cccc(C(=O)c2ccccc2)c1N | inactive
C=CC1CO1 (stereo not drawn) | inactive
CCN[C@H]1CN(CCCOC)S(=O)(=O)c2sc(S(N)(=O)=O)cc21 | inactive
CCCNC(C)C(=O)Nc1c(C)csc1C(=O)OC (stereo not drawn) | inactive
CC(=O)N[C@@H](CC(C)C)C(=O)O | inactive
O=C(O[C@@H](C(=O)O)[C@@H](OC(=O)c1ccccc1)C(=O)O)c1ccccc1 | inactive
C=CC(C)(O)CC/C=C(\C)CCC=C(C)C (stereo not drawn) | inactive
CC(C)C(=O)OCC(C)(C)C(O)C(C)C (stereo not drawn) | inactive
Cc1ccccc1C(=O)Nc1ccc(C(=O)N2CCCC(O)c3cc(Cl)ccc32)c(C)c1 (stereo not drawn) | inactive
CC(C)C(=O)OC/C=C/c1ccccc1 | inactive
CCOC(=O)[C@H](CCc1ccccc1)N[C@@H](C)C(=O)N1Cc2cc(OC)c(OC)cc2C[C@H]1C(=O)O | inactive
CCOC(=O)C(Br)c1ccccc1 (stereo not drawn) | inactive

SMILES | Potency
C=C(C)C(=O)OCCOP(=O)(O)O | inactive
NC/C=C/C(=O)O | inactive
CC(C)c1ccccc1 | inactive
CCCCCCCCCC/C=C/C#N | inactive
COc1ccccc1N1CCN(CCCNc2cc(=O)n(C)c(=O)n2C)CC1 | inactive
O=C1N(c2ccccc2)c2ccccc2C1(Cc1ccncc1)Cc1ccncc1 | inactive
OCc1c2ccccc2cc2ccccc12 | inactive
CC(C)(CO)[C@@H](O)C(=O)NCCC(=O)O | inactive
NCCC(O)(P(=O)(O)O)P(=O)(O)O | inactive
CN(C)Cc1ccccc1 | inactive
CC/C=C\CCOC(=O)CCCCC | inactive
COC(=O)c1ccc(OC)cc1 | inactive
Cc1cc(S(=O)(=O)O)c(N)cc1Cl | inactive
O=C(O)c1ccccc1Nc1cc(Cl)ccc1C(=O)O | inactive
CCCCNC(=S)NCCCC | inactive
O=C(O)c1cccc(Cl)c1Cl | inactive
C=CCc1cc(OC)c(O)c(C(=O)NCCO)c1 | inactive
CC(C)(C)c1ccc(OC(=O)c2ccccc2O)cc1 | inactive

experiment: qHTS assay for small molecule disruptors of the mitochondrial membrane potential - cell viability (AID 720634); settings: HepG2 viability, ATP luminescence (CellTiter-Glo), 1 h; series mostly up to 83.2 µM;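 further: human HepG2 liver cancer cells; nearly all actives have a fitted effect of over 20% in size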
Procedure, shortened: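 HepG2 cells seeded overnight at 37 C, then exposed to compound or DMSO for 1 hr at 37 C, 5% CO2. m-MPI dye added, then CellTiter-Glo for 30 min at room temperature; viability read as ATP luminescence.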

SMILES | Potency
CC(C)(C)c1cccc(O)c1 | inactive
CCOc1ccccc1N | inactive
CCCCCCC | inactive
CCN1CC(CCN2CCOCC2)C(c2ccccc2)(c2ccccc2)C1=O (stereo not drawn) | inactive
COC(=O)C(C)O (stereo not drawn) | inactive
O=C1CCCc2ccccc21 | inactive
NC(=O)Cc1cccc(C(=O)c2ccccc2)c1N | inactive
C=CC1CO1 (stereo not drawn) | inactive
CCN[C@H]1CN(CCCOC)S(=O)(=O)c2sc(S(N)(=O)=O)cc21 | inactive
CCCNC(C)C(=O)Nc1c(C)csc1C(=O)OC (stereo not drawn) | inactive
CC(=O)N[C@@H](CC(C)C)C(=O)O | inactive
O=C(O[C@@H](C(=O)O)[C@@H](OC(=O)c1ccccc1)C(=O)O)c1ccccc1 | inactive
C=CC(C)(O)CC/C=C(\C)CCC=C(C)C (stereo not drawn) | inactive
CC(C)C(=O)OCC(C)(C)C(O)C(C)C (stereo not drawn) | inactive
Cc1ccccc1C(=O)Nc1ccc(C(=O)N2CCCC(O)c3cc(Cl)ccc32)c(C)c1 (stereo not drawn) | inactive
CC(C)C(=O)OC/C=C/c1ccccc1 | inactive
CCOC(=O)[C@H](CCc1ccccc1)N[C@@H](C)C(=O)N1Cc2cc(OC)c(OC)cc2C[C@H]1C(=O)O | inactive
CCOC(=O)C(Br)c1ccccc1 (stereo not drawn) | inactive

SMILES | Potency
C=C(C)C(=O)OCCOP(=O)(O)O | inactive
NC/C=C/C(=O)O | inactive
CC(C)c1ccccc1 | inactive
CCCCCCCCCC/C=C/C#N | inactive
COc1ccccc1N1CCN(CCCNc2cc(=O)n(C)c(=O)n2C)CC1 | inactive
O=C1N(c2ccccc2)c2ccccc2C1(Cc1ccncc1)Cc1ccncc1 | inactive
OCc1c2ccccc2cc2ccccc12 | inactive
CC(C)(CO)[C@@H](O)C(=O)NCCC(=O)O | inactive
NCCC(O)(P(=O)(O)O)P(=O)(O)O | inactive
CN(C)Cc1ccccc1 | inactive
CC/C=C\CCOC(=O)CCCCC | inactive
COC(=O)c1ccc(OC)cc1 | inactive
Cc1cc(S(=O)(=O)O)c(N)cc1Cl | inactive
O=C(O)c1ccccc1Nc1cc(Cl)ccc1C(=O)O | inactive
CCCCNC(=S)NCCCC | inactive
O=C(O)c1cccc(Cl)c1Cl | inactive
C=CCc1cc(OC)c(O)c(C(=O)NCCO)c1 | inactive
CC(C)(C)c1ccc(OC(=O)c2ccccc2O)cc1 | inactive
